For part of these data: Entries with a potency or affinity are not part of this list.

Common to all, as to set-up: scale not given: direction of the effect not stated beside the values
For assay [1], the target named is Protein translocase subunit SecA (Escherichia coli (strain K12)) (UniProt P10408). In words: Assay to Identify E. coli SecA ATPase Inhibitors. In kind it is functional. The conditions noted are these: 30 µM.
In assay [2] the target is T1, Ubiquitin-activating enzyme e1, putative (Leishmania donovani (strain BPK282A1)) (UniProt E9BSI1).
T1 sequence (whole entry): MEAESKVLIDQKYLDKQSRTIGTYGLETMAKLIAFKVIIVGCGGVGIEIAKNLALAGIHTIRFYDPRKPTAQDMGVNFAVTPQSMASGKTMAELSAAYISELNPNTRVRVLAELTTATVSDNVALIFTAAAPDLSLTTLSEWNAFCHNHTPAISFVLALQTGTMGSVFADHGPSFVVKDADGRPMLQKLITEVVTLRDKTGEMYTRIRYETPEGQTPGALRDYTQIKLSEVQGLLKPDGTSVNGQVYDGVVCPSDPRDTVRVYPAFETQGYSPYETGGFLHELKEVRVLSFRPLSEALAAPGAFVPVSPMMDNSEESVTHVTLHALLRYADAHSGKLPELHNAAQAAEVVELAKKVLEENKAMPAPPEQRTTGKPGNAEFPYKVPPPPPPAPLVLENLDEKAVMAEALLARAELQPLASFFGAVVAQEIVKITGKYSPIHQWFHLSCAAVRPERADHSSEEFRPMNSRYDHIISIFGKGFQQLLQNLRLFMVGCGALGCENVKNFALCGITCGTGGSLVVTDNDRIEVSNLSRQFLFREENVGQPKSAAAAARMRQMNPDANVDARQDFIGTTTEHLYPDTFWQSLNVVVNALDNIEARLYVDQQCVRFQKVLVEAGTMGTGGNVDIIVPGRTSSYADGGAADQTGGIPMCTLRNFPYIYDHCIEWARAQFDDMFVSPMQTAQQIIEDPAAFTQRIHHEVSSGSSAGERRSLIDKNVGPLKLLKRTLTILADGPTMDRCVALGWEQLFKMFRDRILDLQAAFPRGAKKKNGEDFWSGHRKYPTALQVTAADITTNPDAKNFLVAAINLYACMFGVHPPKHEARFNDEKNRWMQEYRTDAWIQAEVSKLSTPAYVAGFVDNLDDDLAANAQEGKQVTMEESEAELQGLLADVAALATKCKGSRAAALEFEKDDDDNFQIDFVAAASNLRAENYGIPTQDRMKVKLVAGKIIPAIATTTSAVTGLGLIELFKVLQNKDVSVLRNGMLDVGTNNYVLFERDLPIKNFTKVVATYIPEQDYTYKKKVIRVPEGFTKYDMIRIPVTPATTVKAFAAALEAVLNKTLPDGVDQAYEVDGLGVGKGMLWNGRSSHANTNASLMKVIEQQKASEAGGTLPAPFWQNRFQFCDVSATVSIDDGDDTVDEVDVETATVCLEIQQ
In words: Leishmania donovani Ubiquitin Activating Enzyme (LdE1). In kind it is functional. Conditions: 30 µM.

The target in assay [3] is Sialic acid-binding Ig-like lectin 9 (Homo sapiens) (UniProt Q9Y336). The experiment in a line: Hs-Siglec9 ALPHAscreen SOP 20170721. The conditions noted are these: 10 µM. For orientation: In Alpha technology, singlet oxygen from a donor bead excites a nearby acceptor bead.
Chain of Sialic acid-binding Ig-like lectin 9 (Homo sapiens) (Q9Y336 whole entry): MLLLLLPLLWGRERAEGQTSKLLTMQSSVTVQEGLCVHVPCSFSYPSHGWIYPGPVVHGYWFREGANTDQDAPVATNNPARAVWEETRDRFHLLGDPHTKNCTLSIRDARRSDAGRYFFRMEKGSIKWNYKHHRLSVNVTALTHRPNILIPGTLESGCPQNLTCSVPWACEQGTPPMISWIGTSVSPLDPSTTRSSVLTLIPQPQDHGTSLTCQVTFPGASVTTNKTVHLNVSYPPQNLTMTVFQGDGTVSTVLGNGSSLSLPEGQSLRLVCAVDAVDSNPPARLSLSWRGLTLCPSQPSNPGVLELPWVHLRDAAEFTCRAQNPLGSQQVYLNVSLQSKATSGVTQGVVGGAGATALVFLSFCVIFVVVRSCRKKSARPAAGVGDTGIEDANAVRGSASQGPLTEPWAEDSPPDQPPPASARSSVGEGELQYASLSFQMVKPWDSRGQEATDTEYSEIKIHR
In assay [4] the test system is Trypanosoma cruzi. In words: Trypanosoma cruzi phosphomannomutase and mannose-1-phosphate guanylyltransferase assay. In kind it is functional. Conditions: 10 µM.
In assay [5] the target is T2, Arginase-2, mitochondrial (Homo sapiens) (UniProt P78540).
T2 sequence (whole entry): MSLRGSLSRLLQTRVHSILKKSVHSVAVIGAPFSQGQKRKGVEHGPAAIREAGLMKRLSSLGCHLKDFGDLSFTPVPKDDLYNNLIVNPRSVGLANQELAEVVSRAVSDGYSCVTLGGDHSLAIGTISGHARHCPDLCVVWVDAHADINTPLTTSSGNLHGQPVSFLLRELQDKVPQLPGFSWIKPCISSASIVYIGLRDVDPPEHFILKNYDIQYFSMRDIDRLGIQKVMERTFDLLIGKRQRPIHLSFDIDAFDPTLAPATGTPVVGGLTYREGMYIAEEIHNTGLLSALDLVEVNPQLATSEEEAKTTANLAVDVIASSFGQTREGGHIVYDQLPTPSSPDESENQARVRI
The experiment in a line: in vitro enzyme assay to detect the production of urea directly proportional to the activity of Arginase II. Also: in the data most compounds retested in dose-response had high values. In kind it is functional. The conditions noted are these: 33.3 µM.

Assay [6] addresses T3, Proteasome subunit beta (Trypanosoma cruzi) (UniProt O96673).
T3 sequence (whole entry): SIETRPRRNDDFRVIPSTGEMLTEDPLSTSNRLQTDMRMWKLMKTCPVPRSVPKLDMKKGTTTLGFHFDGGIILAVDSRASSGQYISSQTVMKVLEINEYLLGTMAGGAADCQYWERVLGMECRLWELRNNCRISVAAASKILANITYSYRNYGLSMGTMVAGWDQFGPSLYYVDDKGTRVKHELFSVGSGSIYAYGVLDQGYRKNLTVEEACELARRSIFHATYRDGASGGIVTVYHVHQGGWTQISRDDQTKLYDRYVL
The experiment in a line: Trypanosoma cruzi proteasome chymotrypsin-like activity (TcProtChymo) assay. Also: in the data most compounds retested in dose-response had high values. In kind it is functional. The conditions noted are these: 9.37 µM.

Assay [7] is filed under the species Homo sapiens. In words: To identify inhibition of the IFN signalling (Jak-Stat) pathway via expression of an eGFP reporter gene under the control of an IFN-stimulated response element (ISRE) containing MxA promoter. Conditions: 30 µM. In kind it is functional. For orientation: In a reporter assay the amount or activity of a reporter protein is the signal.
The target in assay [8] is T4, Tyrosyl-tRNA synthetase, putative (Trypanosoma cruzi (strain CL Brener)) (UniProt Q4DSP6).
T4 sequence (whole entry): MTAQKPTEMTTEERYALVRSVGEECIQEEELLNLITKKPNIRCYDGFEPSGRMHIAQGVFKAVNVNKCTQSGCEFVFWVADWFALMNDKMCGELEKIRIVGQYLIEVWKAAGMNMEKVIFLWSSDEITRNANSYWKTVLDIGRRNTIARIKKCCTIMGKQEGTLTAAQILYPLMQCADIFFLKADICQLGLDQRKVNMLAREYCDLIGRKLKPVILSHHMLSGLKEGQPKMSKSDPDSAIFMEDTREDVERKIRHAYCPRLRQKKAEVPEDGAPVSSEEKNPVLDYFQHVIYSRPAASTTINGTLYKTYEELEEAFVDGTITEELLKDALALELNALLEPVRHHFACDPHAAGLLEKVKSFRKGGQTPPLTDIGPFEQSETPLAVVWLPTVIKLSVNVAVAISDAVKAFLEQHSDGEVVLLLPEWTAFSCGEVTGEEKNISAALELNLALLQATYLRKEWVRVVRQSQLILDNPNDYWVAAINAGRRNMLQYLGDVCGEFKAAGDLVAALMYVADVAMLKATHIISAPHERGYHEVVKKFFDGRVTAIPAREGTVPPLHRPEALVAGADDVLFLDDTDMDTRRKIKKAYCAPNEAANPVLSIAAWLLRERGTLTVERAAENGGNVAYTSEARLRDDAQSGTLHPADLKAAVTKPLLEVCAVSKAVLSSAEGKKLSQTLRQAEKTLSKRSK
In words: Trypanosoma cruzi tyrosyl tRNA synthetase (TcYRS) _High Tyrosine SOP. Also: in the data most compounds retested in dose-response had high values. In kind it is functional. Conditions: 30 µM.

Assay [9] has as its target T4, Tyrosyl-tRNA synthetase, putative (Trypanosoma cruzi (strain CL Brener)). The experiment in a line: Trypanosoma cruzi tyrosyl tRNA synthetase (TcYRS) SOP. In kind it is functional. The conditions noted are these: 30 µM.
The target of assay [10] is Chromo domain-containing protein 1 (Saccharomyces cerevisiae (strain ATCC 204508 / S288c) (Baker's yeast)) (UniProt P32657). In words: ScCHD-1 Enzyme Inhibition Assay. Also: in the data most compounds retested in dose-response had high values. In kind it is functional. Conditions: 30 µM.
Chain of Chromo domain-containing protein 1 (Saccharomyces cerevisiae (strain ATCC 204508 / S288c) (Baker's yeast)) (P32657 whole entry, the tested form may be a part): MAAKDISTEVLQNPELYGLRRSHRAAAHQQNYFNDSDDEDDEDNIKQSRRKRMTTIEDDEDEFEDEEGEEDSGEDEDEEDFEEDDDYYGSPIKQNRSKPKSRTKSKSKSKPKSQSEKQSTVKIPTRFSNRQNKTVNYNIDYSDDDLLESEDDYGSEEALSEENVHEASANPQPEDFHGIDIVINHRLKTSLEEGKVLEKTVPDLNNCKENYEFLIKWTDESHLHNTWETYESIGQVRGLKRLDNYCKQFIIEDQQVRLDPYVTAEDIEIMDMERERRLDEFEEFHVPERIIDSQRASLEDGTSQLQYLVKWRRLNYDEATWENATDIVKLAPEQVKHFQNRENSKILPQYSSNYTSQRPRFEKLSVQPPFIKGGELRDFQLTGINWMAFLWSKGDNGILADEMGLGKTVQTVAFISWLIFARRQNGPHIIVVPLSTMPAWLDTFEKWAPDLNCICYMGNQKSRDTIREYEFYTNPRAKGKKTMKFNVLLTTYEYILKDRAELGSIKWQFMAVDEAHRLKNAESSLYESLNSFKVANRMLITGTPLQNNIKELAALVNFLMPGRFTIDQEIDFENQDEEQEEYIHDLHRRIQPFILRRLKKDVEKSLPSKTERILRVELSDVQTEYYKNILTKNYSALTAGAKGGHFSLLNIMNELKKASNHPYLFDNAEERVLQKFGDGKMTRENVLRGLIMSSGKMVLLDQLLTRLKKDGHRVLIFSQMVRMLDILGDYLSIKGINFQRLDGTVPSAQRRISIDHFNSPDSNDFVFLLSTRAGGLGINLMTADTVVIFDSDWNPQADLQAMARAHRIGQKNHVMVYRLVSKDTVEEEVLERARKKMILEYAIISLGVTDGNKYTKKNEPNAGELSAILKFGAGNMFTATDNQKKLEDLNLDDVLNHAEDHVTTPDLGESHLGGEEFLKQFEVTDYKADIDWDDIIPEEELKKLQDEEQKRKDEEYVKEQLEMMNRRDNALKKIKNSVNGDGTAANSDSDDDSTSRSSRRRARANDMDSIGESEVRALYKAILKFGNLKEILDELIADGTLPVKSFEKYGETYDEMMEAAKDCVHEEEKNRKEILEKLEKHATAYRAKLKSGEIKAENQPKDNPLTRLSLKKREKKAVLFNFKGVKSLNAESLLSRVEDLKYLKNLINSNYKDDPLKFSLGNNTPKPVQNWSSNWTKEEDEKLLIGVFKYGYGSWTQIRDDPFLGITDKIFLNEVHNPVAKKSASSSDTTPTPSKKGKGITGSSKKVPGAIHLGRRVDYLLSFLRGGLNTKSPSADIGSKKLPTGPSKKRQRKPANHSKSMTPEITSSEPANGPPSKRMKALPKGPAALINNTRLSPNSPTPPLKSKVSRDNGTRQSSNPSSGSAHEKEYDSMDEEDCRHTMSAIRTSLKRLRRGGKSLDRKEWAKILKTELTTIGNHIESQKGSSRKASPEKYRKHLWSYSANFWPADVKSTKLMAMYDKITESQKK

Chain of Protein translocase subunit SecA (Escherichia coli (strain K12)) (P10408 whole entry): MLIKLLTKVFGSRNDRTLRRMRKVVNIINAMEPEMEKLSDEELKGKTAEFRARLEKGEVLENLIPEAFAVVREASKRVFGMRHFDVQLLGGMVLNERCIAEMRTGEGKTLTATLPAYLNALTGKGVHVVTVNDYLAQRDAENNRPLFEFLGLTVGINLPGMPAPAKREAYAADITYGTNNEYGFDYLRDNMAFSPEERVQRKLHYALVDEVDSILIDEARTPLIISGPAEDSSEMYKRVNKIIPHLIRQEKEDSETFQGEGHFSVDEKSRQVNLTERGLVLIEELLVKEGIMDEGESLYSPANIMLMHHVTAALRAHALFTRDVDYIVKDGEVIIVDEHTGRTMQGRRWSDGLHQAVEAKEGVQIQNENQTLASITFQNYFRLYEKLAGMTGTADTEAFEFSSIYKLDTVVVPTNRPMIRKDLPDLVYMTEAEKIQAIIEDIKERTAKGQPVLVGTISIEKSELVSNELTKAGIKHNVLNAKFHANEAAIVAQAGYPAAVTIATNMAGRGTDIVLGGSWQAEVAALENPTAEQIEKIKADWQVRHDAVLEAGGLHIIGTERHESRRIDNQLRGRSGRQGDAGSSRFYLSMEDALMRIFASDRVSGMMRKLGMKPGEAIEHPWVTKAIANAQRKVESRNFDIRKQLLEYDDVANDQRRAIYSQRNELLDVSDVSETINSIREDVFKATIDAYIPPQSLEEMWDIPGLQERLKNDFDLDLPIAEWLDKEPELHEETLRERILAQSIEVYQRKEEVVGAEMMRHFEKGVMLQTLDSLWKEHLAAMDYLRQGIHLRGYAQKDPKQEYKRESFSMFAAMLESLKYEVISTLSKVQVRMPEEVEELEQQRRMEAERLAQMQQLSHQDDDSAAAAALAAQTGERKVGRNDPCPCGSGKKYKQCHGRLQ

Consider `Cc1ccc(CCC(=O)N2CCCC(n3cncn3)C2)c(C)c1` (stereo not given), for which the Percent Effect in [1] was -4.25%; in assay [2], 8%; in assay [3], 2.16%; in assay [4], -6.02%; in assay [5], 0.444%; in [6], 2.63%. Besides, the Percent Effect in assay [7] is -1.21%; in assay [8], 5.79%; in [9], 2.56%; in assay [10], 1.81%.

With `Cn1ccc(C(=O)NCc2ccc(N3CCCC3)nc2)cc1=O`, the Percent Effect in [1] is -3.18%; in [2], 8%; in [3] it was 10.6%; in assay [4], 1%; in [5], 0%; in assay [6], 5.85%. For the same compound, the Percent Effect in [7] was 21.7%; in assay [8], 3.68%; in [9], 5.13%; in [10], -7.64%.

On to `Cc1cc(NC(=O)CN2CCCC2c2noc(C(C)C)n2)n(C)n1` (stereo not given), for which the Percent Effect was 0.91% in assay [1]; -42.7% in assay [2]; 2.01% in [3]; 0% in assay [4]; -0.444% in [5]; 4.67% in [6]. The Percent Effect is -3.3% in [7], 2.63% in assay [8], 5.13% in [9] and 0.723% in [10].

Turning to `CC(C)N1CC(C(=O)NCc2ccnc(-n3cccn3)c2)CC1=O` (stereo not given), the Percent Effect in [1] is -1.72%; in assay [2], 12.8%; in assay [3], -8.26%; in assay [4] it was 0.469%; in [5], 8.2%; in assay [6], 3.33%. Further, the Percent Effect in assay [7] was 25.3%; in assay [8], 5.26%; in [9], 13.2%; in assay [10], -3.04%.

Take `CCc1cnc(CN2CCC(N(C)Cc3noc(C4CC4)n3)C2)o1` (stereo not given): the Percent Effect is -3.48% in [1]; 0% in assay [2]; -1.21% in assay [3]; -2.24% in assay [4]; 4.3% in assay [5]; 0.175% in [6]. The Percent Effect in assay [7] is 5.76%; in assay [8], 0.98%; in [9], -2.35%; in assay [10], 0.446%.

Take `CS(=O)(=O)NCC1CCCN(C(=O)COc2ccc(F)cc2)C1` (stereo not given): the Percent Effect in assay [1] is -1.75%; in [2] it was 10.3%; in assay [3], -7.96%; in assay [4], 9.86%; in [5], 1.23%; in assay [6], 3.5%. Also, the Percent Effect in [7] is 12.5%; in assay [8], 4.31%; in [9] it was -146%; in assay [10] it was -6.15%.

As to `CCSCCC(=O)NS(=O)(=O)c1ccc2c(c1)OCCO2`, the Percent Effect in assay [1] is -2%; in [2] it was 10.3%; in assay [3], -9.92%; in assay [4], -1.97%; in assay [5], 1.23%; in assay [6], 4.69%. For the same compound, the Percent Effect was 9.19% in [7], 2.39% in assay [8], 10.8% in [9] and -1.85% in assay [10].

Turning to `O=C(c1ccncc1)N1CCCC2(COCCN(c3ccccc3)C2)C1` (stereo not given), the Percent Effect is -5.29% in [1]; -1.3% in [2]; -2.94% in assay [3]; -6.72% in assay [4]; -5.26% in assay [5]; 20% in [6]. Besides, the Percent Effect in [7] is 0.424%; in assay [8], 6.84%; in assay [9], 7.69%; in assay [10], -1.75%.

Turning to `O=C(C1CCOCC1)N1CC[C@H]2C[C@@H](c3ccncn3)O[C@@H]2C1`, the Percent Effect in assay [1] is -7.3%; in assay [2], 3.9%; in assay [3], 2.39%; in assay [4] it was 5.55%; in [5] it was -6.48%; in assay [6] it was 13.7%. The Percent Effect was -13.3% in assay [7], 3.68% in assay [8], 15.4% in assay [9] and 25.1% in assay [10].

Consider `CC(=O)N(Cc1noc(C)n1)C1CCN(CCOc2ccccc2)C1` (stereo not given), for which the Percent Effect in [1] was -2.68%; in [2], 13%; in assay [3], 0.712%; in [4], -1.68%; in assay [5], -0.615%; in assay [6] it was 17.9%. Also, the Percent Effect in [7] was -1.33%; in assay [8], 7.84%; in assay [9] it was 21.2%; in assay [10] it was -7.28%.

`O=C1CCC(C(=O)NCc2nn(-c3ccccc3)c3c2CCC3)CN1` (stereo not given): the Percent Effect in assay [1] was -6.78%; in [2] it was 5.13%; in [3], -2.63%; in assay [4] it was -2.16%; in assay [5], -2.46%; in assay [6] it was 1.96%. Further, the Percent Effect came to 22% in assay [7], 1.44% in [8], 6.02% in [9] and 0.942% in [10].

Turning to `CCc1nc(C2CCCN2C(=O)c2cc(C3CC3)[nH]n2)no1` (stereo not given), the Percent Effect was -3.71% in assay [1]; 5.33% in [2]; -4.76% in assay [3]; -5.02% in [4]; 1.77% in assay [5]; -1.44% in assay [6]. Moreover, the Percent Effect in assay [7] is 12.6%; in [8] it was 3.68%; in assay [9], 5.13%; in assay [10], -6.15%.

(Values after ChEMBL document CHEMBL3988442, “University of Dundee, Small-Polar-MMV Screening Library” (2021).)
